Data published in PubChem BioAssay (EPA / NIEHS).
Values joined by “and” are separate entries in the source; they are usually repeats but may differ in a detail not shown here. Equal values may be shown once. The source holds several records for some structures; these can differ, active in one and inactive in another. Active and inactive are the calls of the source. The calls were made as follows: active = hit-call score of the fitted dose curve at least 0.9, where 1 is the maximum; inactive = score below 0.9.

Tests used:
[1] = BSK_BF4T_SRB: Viability Assessment in the BioMAP Diversity Plus: BF4T Assay (AID 2284274); details: primary human bronchial epithelial cells with fibroblasts
Method in brief: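 Co-culture of human bronchial epithelial cells and dermal fibroblasts (BioMAP BF4T) exposed 24 h. Total protein by sulforhodamine B staining (0.1% SRB after 10% TCA fixation, 560 nm) in parallel cultures; fitted vs DMSO.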

[2] = read-out: urokinase Plasminogen Activator (uPA), PLAU (gene 5328); assay: BSK_BF4T_uPA: BioMAP Diversity Plus: BF4T Assay for urokinase Plasminogen Activator (uPA) Biomarker Activity (AID 2284275); details: primary human bronchial epithelial cells with fibroblasts
Method in brief: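 Co-culture of human bronchial epithelial cells and dermal fibroblasts; uPA quantified by ELISA 24 hours after dosing, fitted relative to DMSO. Parallel SRB total-protein staining assessed overt cytotoxicity.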

[3] = read-out: Matrix Metallopeptidase 9 (MMP9), MMP9 (gene 4318); assay: BSK_BF4T_MMP9: BioMAP Diversity Plus: BF4T Assay for Matrix Metallopeptidase 9 (MMP9) Biomarker Activity (AID 2284276); details: primary human bronchial epithelial cells with fibroblasts
Method in brief: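 Co-culture of human bronchial epithelial cells and dermal fibroblasts dosed for 24 h; MMP-9 quantified by ELISA and fitted upward versus DMSO. Cytotoxicity monitored in parallel cultures by SRB total-protein staining at the biomarker time point.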

[4] = read-out: Interleukin-8 (IL8), CXCL8 (gene 3576); assay: BSK_IMphg_IL8: BioMAP Diversity Plus: IMphg Assay for Interleukin-8 (IL8) Biomarker Activity (AID 2284277); details: primary human endothelial cells with macrophages
Method in brief: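 Co-culture of human venular endothelial cells and macrophages exposed to chemicals for 24 h; IL-8 quantified by ELISA and compared against the DMSO baseline, with SRB total-protein staining in parallel cultures for cytotoxicity.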

[5] = read-out: Intercellular Adhesion Molecule 1 (ICAM1), ICAM1 (gene 3383); assay: BSK_BE3C_ICAM1: BioMAP Diversity Plus: BE3C Assay for Intercellular Adhesion Molecule 1 (ICAM1) Biomarker Activity (AID 2284278); details: primary human bronchial epithelial cells;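 also: cell-surface ICAM-1 protein level quantified by ELISA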
Method in brief: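 Human primary bronchial epithelial cultures; compound added; 24 h incubation; cell-surface ICAM-1 measured by ELISA; signal increase fitted relative to DMSO negative control.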

[6] = read-out: Interferon-inducible T-cell alpha chemoattractant (ITAC), CXCL11 (gene 6373); assay: BSK_BE3C_ITAC: BioMAP Diversity Plus: BE3C Assay for Interferon-inducible T-cell alpha chemoattractant (ITAC) Biomarker Activity (AID 2284279); details: primary human bronchial epithelial cells
Method in brief: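 ELISA read-out of I-TAC after 24 h chemical dosing of human lung primary bronchial epithelial cells; gain-of-signal fit vs DMSO baseline. Parallel SRB total-protein staining (0.1% SRB, 10% TCA fixation, 560 nm) assessed cytotoxicity.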

[7] = read-out: Interleukin-8 (IL8), CXCL8 (gene 3576); assay: BSK_BE3C_IL8: BioMAP Diversity Plus: BE3C Assay for Interleukin-8 (IL8) Biomarker Activity (AID 2284280); details: primary human bronchial epithelial cells
Method in brief: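 ELISA read-out of IL-8 in human lung bronchial epithelial primary cell cultures, 24 h post-dosing; endpoint analysed as signal increase relative to DMSO baseline.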

[8] = read-out: Epidermal growth factor receptor (EGFR), EGFR (gene 1956); assay: BSK_BE3C_EGFR: BioMAP Diversity Plus: BE3C Assay for Epidermal growth factor receptor (EGFR) Biomarker Activity (AID 2284281); details: primary human bronchial epithelial cells
Method in brief: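 Primary human lung bronchial epithelial cells; compound, 24 h; EGFR measured by ELISA; positive-direction fit vs DMSO baseline.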

KRT18 (gene 3875) = assay: BSK_BE3C_Keratin818: BioMAP Diversity Plus: BE3C Assay for Keratin 818 Biomarker Activity (AID 2284282); details: primary human bronchial epithelial cells
Method in brief: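 Chemicals are added to human lung bronchial epithelial primary cells (BE3C system) and incubated 24 h. Keratin 8/18 is then measured by ELISA, with parallel SRB total-protein staining gauging overt cytotoxicity.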

[9] = read-out: Plasminogen activator inhibitor-1 (PAI1), SERPINE1 (gene 5054); assay: BSK_CASM3C_PAI1: BioMAP Diversity Plus: CASM3C Assay for Plasminogen activator inhibitor-1 (PAI1) Biomarker Activity (AID 2284284); details: primary human coronary artery smooth muscle cells;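 also: PAI-1 protein level measured by ELISA 24 h after dosing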
[10] = read-out: Monocyte Chemoattractant Protein-1 (MCP1), CCL2 (gene 6347); assay: BSK_hDFCGF_MCP1: BioMAP Diversity Plus: hDFCGF Assay for Monocyte Chemoattractant Protein-1 (MCP1) Biomarker Activity (AID 2284285); details: primary human foreskin fibroblasts
Method in brief: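 Human foreskin fibroblasts (hDFCGF system) were exposed to compound and secreted MCP-1 was measured by ELISA after 24 hours. Activity was fitted relative to DMSO. Cytotoxicity was checked by SRB total-protein staining in parallel cultures.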

[11] = read-out: Vascular cell adhesion molecule 1 (VCAM1), VCAM1 (gene 7412); assay: BSK_IMphg_VCAM1: BioMAP Diversity Plus: IMphg Assay for Vascular cell adhesion molecule 1 (VCAM1) Biomarker Activity (AID 2284286); details: primary human endothelial cells with macrophages
Method in brief: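 Human venular endothelial cells co-cultured with macrophages; VCAM-1 quantified by ELISA 24 h after dosing, fitted in the positive direction against DMSO. Cytotoxicity was checked in parallel cultures by SRB total-protein staining (0.1% SRB after 10% TCA fixation, 560 nm).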

[12] = read-out: Intercellular Adhesion Molecule 1 (ICAM1), ICAM1 (gene 3383); assay: BSK_hDFCGF_ICAM1: BioMAP Diversity Plus: hDFCGF Assay for Intercellular Adhesion Molecule 1 (ICAM1) Biomarker Activity (AID 2284287); details: primary human foreskin fibroblasts
Method in brief: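 Primary human foreskin fibroblasts (hDFCGF system) dosed with chemical; ICAM-1 quantified by ELISA at 24 h relative to DMSO. Parallel SRB total-protein staining to assess overt cytotoxicity.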

CD40, CD40 (gene 958) = assay: BSK_IMphg_CD40: BioMAP Diversity Plus: IMphg Assay for CD40 Biomarker Activity (AID 2284288); details: primary human endothelial cells with macrophages
Method in brief: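 Venular endothelial cells co-cultured with macrophages (human primary), CD40 measured by ELISA 24 h after dosing. Positive-direction fit vs DMSO baseline; cytotoxicity tracked by SRB total-protein staining in parallel cultures.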

[13] = read-out: TIMP metallopeptidase inhibitor 2 (TIMP2), TIMP2 (gene 7077); assay: BSK_hDFCGF_TIMP2: BioMAP Diversity Plus: hDFCGF Assay for TIMP metallopeptidase inhibitor 2 (TIMP2) Biomarker Activity (AID 2284289); details: primary human foreskin fibroblasts
Method in brief: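 Primary human foreskin fibroblasts in the hDFCGF system, dosed for 24 h; TIMP-2 level measured by ELISA, fitted in the positive direction against DMSO; cytotoxicity checked in parallel by sulforhodamine B total protein staining.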

[14] = read-out: Matrix Metallopeptidase 9 (MMP9), MMP9 (gene 4318); assay: BSK_BE3C_MMP9: BioMAP Diversity Plus: BE3C Assay for Matrix Metallopeptidase 9 (MMP9) Biomarker Activity (AID 2284283); details: primary human bronchial epithelial cells
Method in brief: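 Cells were dosed, incubated 24 h, then assayed for MMP-9 by ELISA; activity was fitted upward against DMSO. The system used human lung primary bronchial epithelial cells, with SRB total-protein staining run alongside for cytotoxicity.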

[15] = read-out: Interleukin-1 alpha (IL1a), IL1A (gene 3552); assay: BSK_IMphg_IL1a: BioMAP Diversity Plus: IMphg Assay for Interleukin-1 alpha (IL1a) Biomarker Activity (AID 2284290); details: primary human endothelial cells with macrophages
Method in brief: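 Human venular endothelial cells co-cultured with macrophages, IMphg system. IL-1α is measured by ELISA 24 h after dosing and fitted in the positive direction against DMSO. Cytotoxicity is assessed by SRB staining of parallel cultures.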

[16] = read-out: Plasminogen Activator Inhibitor-1 (PAI1), SERPINE1 (gene 5054); assay: BSK_BF4T_PAI1: BioMAP Diversity Plus: BF4T Assay for Plasminogen Activator Inhibitor-1 (PAI1) Biomarker Activity (AID 2284273); details: primary human bronchial epithelial cells with fibroblasts
Method in brief: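 Co-culture of human bronchial epithelial cells and dermal fibroblasts exposed to compound for 24 h. PAI-1 measured by ELISA; activity fitted in positive direction versus DMSO. Parallel SRB staining assessed overt cytotoxicity.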

Measured: AC50

O=S(=O)(O)CCC(F)(F)C(F)(F)C(F)(F)C(F)(F)C(F)(F)C(F)(F)C(F)(F)C(F)(F)F
inactive: [1] | [2] | [3] | [4] | [5] | [6] | [7] | [8] | KRT18 (gene 3875) | [9] | [10] | [11] | [12] | CD40, CD40 (gene 958) | [13]
active: [7] 20.4 µM | [12] 22.4 µM | CD40, CD40 (gene 958) 20.9 µM

FC(F)(F)C(F)(F)C(F)(F)CC1CO1 (stereo unspecified)
inactive: [1] | [2] | [4] | [5] | [6] | [7] | [8] | KRT18 (gene 3875) | [14] | [9] | [10] | [11] | [12] | CD40, CD40 (gene 958) | [13] | [15]
active: [13] 1.97 µM

CCOC(=O)CC(=O)C(F)(F)C(F)(F)F
not listed: [3] | [14]
inactive: all other assays above

CNS(=O)(=O)C(F)(F)C(F)(F)C(F)(F)C(F)(F)C(F)(F)C(F)(F)C(F)(F)C(F)(F)F
inactive: [16] | [1] | [2] | [4] | [5] | [6] | [8] | KRT18 (gene 3875) | [9] | [10] | [11] | [12] | CD40, CD40 (gene 958) | [13]
active: [4] 14.5 µM | [7] 30 µM and 2.67 µM | [14] 4.25 µM and 373 nM | [11] 16.3 µM | [12] 36.8 µM | [13] 7.96 µM

O=C(O)C(F)(F)C(F)(F)C(F)(F)OC(F)(C(F)(F)F)C(F)(F)F
active: [4] 16.1 µM
inactive: [1] | [2] | [4] | [5] | [6] | [7] | [8] | KRT18 (gene 3875) | [9] | [10] | [11] | [12] | CD40, CD40 (gene 958) | [13]
